High-throughput results deposited in PubChem BioAssay by National Center for Advancing Translational Sciences (NCATS).
Vaccinia Venus = inhibitors of vaccinia virus (Venus reporter); Vaccinia virus Venus reporter expression, fluorescence; actives 0.46% (n = 330,000); AID 720580; Potency, µM (highest dose often 36.5 µM), for the others: top-dose activity change, negative = inhibition, actives largely listed as inhibitors; calls by dose curve; tested in A549 cells; note: nearly all actives have a fitted effect of over 30% in size
VACV mCherry inh = vaccinia inhibition (mCherry reporter); Vaccinia virus mCherry reporter infection, fluorescence; Potency, µM (doses to about 36.5 µM), for the others: top-dose activity change, negative = inhibition, hits mostly inhibitors; actives 0.63% (n = 310,000); AID 720579; calls by dose curve; tested in A549 cells; note: nearly all actives have a fitted effect of over 35% in size
HCV inhibitor = blocks hepatitis C virus; Potency, µM (doses to about 41.8 µM), without a hit: at the top dose activity change, negative = inhibition, most hits filed as inhibitors; Huh7.5.1 HCVcc-Cre infection, luciferase reporter, 44 h; actives 3.4% (n = 340,000); AID 651820; active = well fitted inhibition curve with a large enough effect; inconclusive = small, poorly fitted or top-dose-only effect, or another doubt; inactive = no such curve, though single readings can be large or run the other way
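Cells (1,000/well) were plated 4 h before compound, then infected with HCVcc-Cre virus (~0.5 moi). After 44 h further culture, infection was read as luciferase luminescence following a 15 min substrate incubation at room temperature.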
Numbers without * were called inactive; i = inactive; ? = inconclusive; / = no result given; [ ] = remark or other dose. Sampled rows, rich in hits. Any-hit rate of the full collection: about 3.3%. % is set by controls: 0 for no effect and ±100 for the full control effect; potency is the fitted concentration of half-maximal effect.

SMILES	Vaccinia Venus	VACV mCherry inh	HCV inhibitor
Cc1nonc1C(=O)N/N=C/c1ccncc1	-7%	i	5%
CCCNC(=O)c1c[nH]c2ccc(S(=O)(=O)N(C)c3ccc(OCC)cc3)cc2c1=O	-26%	/	22µM*
CO[C@H]1[C@H](NC(=O)c2ccsc2)c2ccccc2C12CCN(Cc1ccc3c(c1)OCO3)CC2	-8%	-18%	/
CC(C)N(Cc1nccn1C)C(=O)c1cc(COc2ccc3ncccc3c2)on1	-13%	?	?
COC(=O)C1CC23C=CCN4CCC5(c6ccccc6NC15C2C)C43 (stereo not drawn)	?	13µM*	-4%
Cc1cc(C)c(C)c(S(=O)(=O)N2CCCN(C)CC2)c1C	-12%	0%	-12%
Cc1ccc(NC(=O)C[n+]2cc(-c3ccccc3)n3c2CCC3)c(C)c1	0%	14%	-18%
CCOC(=O)c1cccc(NC(=O)CCc2c(C)nn(-c3ccc(N4CCCCC4)nn3)c2C)c1	-11%	-6%	/
CSc1ccc(/C=C2\C=Cc3ccc([N+](=O)[O-])cc32)cc1	-6%	-10%	/
COc1ccccc1OCc1nnc(SCC(=O)Nc2nnc(C3CC3)s2)n1C	-10%	i	-21%
Cc1cc(C)n(-c2nc(NCC(C)O)c3c4c(sc3n2)COC(C)(C)C4)n1 (stereo not drawn)	/	/	-13%
Cc1noc(C)c1S(=O)(=O)N1CCC(C(=O)N2CCN(c3ccccc3Cl)CC2)CC1	-15%	-16%	-9%
CCc1nnc(NC(=O)c2nc(S(=O)(=O)Cc3cccc(C)c3)ncc2Cl)s1	2%	10%[7.34 µM]	11µM*
Cc1ccc(S(=O)(=O)NCc2ccc(C(=O)N3CCN(c4ccccc4)CC3)cc2)cc1	-19%	?	?
Cc1cc(N2CCN(c3cccc(C(F)(F)F)c3)CC2)n2ncnc2n1	-21%	/	8%
O=Cc1cccc(C=O)c1	-18%	i	/
CCCCN(CC)CCCNC(=O)c1ccc2c(c1)N(Cc1ccc(C)cc1)C(=O)c1ccccc1S2	?	13µM*	/
CC(=O)NC(c1cccs1)c1cc([N+](=O)[O-])c2cccnc2c1O (stereo not drawn)	?	?	13µM*
Cc1oc(-c2ccccc2)nc1C(=O)N1CCN(c2ccc(F)cc2)CC1	-12%	-8%	18%
Cc1nnc(SCc2ccccc2Cl)c2cc3occc3n12	-9%	-6%	/
COc1ccc(-n2nnnc2-c2cn(C)nc2C(F)(F)F)cc1	-13%	-13%	-5%
CC1CC(C)CN(S(=O)(=O)c2ccc(C(=O)NNC(=O)c3ccccc3F)cc2)C1 (stereo not drawn)	-18%	i	-15%
CCOc1ccccc1NC(=O)CSc1cn(CC(=O)N2CCCCCC2)c2ccccc12	-10%	-12%	/
Cc1ccc(OCc2nnc(SCc3nc4ccccc4[nH]3)n2Cc2ccco2)cc1	?	/	10µM*
CCOc1ccc(CN2CCOc3ccc(C(O)c4cccnc4)cc3C2)cc1 (stereo not drawn)	-13%	-19%	/
SMILES	Vaccinia Venus	VACV mCherry inh	HCV inhibitor
Oc1ccccc1C=NNC(=S)Nc1ccc(F)cc1	?	5.6µM*	?
Cc1cccc(-n2c(/C=C/c3ccc([N+](=O)[O-])o3)nc3ccccc3c2=O)c1	-10%	-7%	10µM*
O=C(c1cccs1)N1CCN(c2nc3c(F)cc(F)cc3s2)CC1	-18%	-4%	-20%
CC(=O)CCC(C)=O	?	13µM*	18%
CC(=O)Nc1ccc(/C=C/c2ccccn2)cc1	-9%	-9%	/
C[C@]12c3[nH]c4ccc(Cl)cc4c3CCN1C(=O)[C@@H](CC(=O)NCCN1CCOCC1)C[C@@H]2C(=O)N1CCOCC1	-17%	i	2%
Fc1ccc(CNc2nc(-c3cccnc3)nc3ccccc23)cc1	-5%	-9%	11µM*
O=c1c2c3c(sc2nc(NCCO)n1-c1ccccc1)CCCC3	-24%	-8%	-16%
Cc1ccccc1-c1nc(CN2CCC(C(=O)NCCC3=CCCCC3)CC2)c(C)o1	/	/	6.3µM*
O=c1ccn([C@@H]2O[C@H](COP(=O)(O)O)[C@@H](O)[C@H]2O)c(=O)[nH]1	-12%	i	/
CCOC(=O)CSc1cccc2cccnc12	?	/	6.3µM*
CCCOc1ccc(C(=O)Nc2ccc(S(=O)(=O)N3C[C@@H]4C[C@@H](C3)c3cccc(=O)n3C4)cc2)cc1	?	?	3.2µM*
C[N+]1(CC(=O)c2ccc(Oc3ccc(C(=O)C[N+]4(C)CCOCC4)cc3)cc2)CCOCC1	2%	-15%	/
Cc1ccc(N(CC(=O)Nc2ccc(F)cc2F)S(=O)(=O)c2cccs2)cc1	-6%	-6%	/
Cc1c(C(=O)OCC(=O)NCCN2C(=O)CSC2=O)cccc1[N+](=O)[O-]	/	/	5%
COc1cc2cnc(-c3ccccc3)cc2cc1OC	-24%	i	22µM*
NC(=O)c1c(NC(=O)CN2CCN(S(=O)(=O)c3ccccc3)CC2)sc2c1CCC2	-24%	?	10µM*
O=C(Nc1ccccc1)c1cccc(N2C(=O)C3C4C=CC(C5CC45)C3C2=O)c1 (stereo not drawn)	-20%	-8%	?
CN1CCN(CC(=O)Nc2c(C(=O)c3ccccc3)oc3ccccc23)CC1	-23%	13%	11µM*
O=C(CCC(=O)NC1CCCCC1)NCc1ccc(F)cc1	/	/	10%
Cc1ccc(Nc2c(-c3ccc(N(C)C)cc3)nc3ccccn23)cc1	-8%	-29%	/
O=C(OC[C@H]1O[C@@H](OC(=O)c2cc(O)c(O)c(OC(=O)c3cc(O)c(O)c(O)c3)c2)[C@H](OC(=O)c2cc(O)c(O)c(OC(=O)c3cc(O)c(O)c(O)c3)c2)[C@@H](OC(=O)c2cc(O)c(O)c(OC(=O)c3cc(O)c(O)c(O)c3)c2)[C@@H]1OC(=O)c1cc(O)c(O)c(OC(=O)c2cc(O)c(O)c(O)c2)c1)c1cc(O)c(O)c(OC(=O)c2cc(O)c(O)c(O)c2)c1	10µM*	5.6µM*	11µM*
CC(=O)O[C@H]1C(=O)[C@@]2(C)[C@H]([C@H](OC(=O)c3ccccc3)[C@]3(O)C[C@H](OC(=O)[C@H](O)C(NC(=O)c4ccccc4)c4ccccc4)C(C)=C1C3(C)C)[C@]1(OC(C)=O)CO[C@@H]1C[C@@H]2O (stereo partly drawn)	-25%	?	?
CCOC(=O)C1CCN(C(=O)c2ccc3c(c2)OCCO3)CC1	/	/	10%
CSCC[C@H](NC(=O)[C@@H]1CSC2c3ccccc3C(=O)N21)C(=O)NCc1ccco1 (stereo partly drawn)	/	/	14%
SMILES	Vaccinia Venus	VACV mCherry inh	HCV inhibitor
CC1CCCN(CCCNC(=O)c2cc3c(Cl)nc4ccccc4c3s2)C1 (stereo not drawn)	?	-4%[7.34 µM]	13µM*
CN(C)c1ccc(Nc2nc(N)c3ccccc3n2)cc1	-27%	?	?
C/C(=N\NC(=O)c1ccc(CN2CCOCC2)cc1)c1ccc([N+](=O)[O-])cc1	-29%	-15%	11µM*
COC(=O)[C@@H](N)CSC/C=C(\C)CC/C=C(\C)CCC=C(C)C	-8%	-14%	/
Clc1ccc(CN2CCCCCC2)cc1	-22%	-2%	-18%
CCCN1CNc2c(c(=O)[nH]c(=S)n2CCc2cc(Cl)cc(Cl)c2)C1	-8%	0%	/
O=C(CSc1ccc2ccccc2c1Br)Nc1cccc(S(=O)(=O)NC2=NCCCCC2)c1	10µM*	?	-22%
COc1cccc(OC)c1-c1cc(CCCc2cc(-c3c(OC)cccc3OC)nc3ccccc23)c2ccccc2n1	?	10µM*	/
COC(=O)[C@]12CCCCC=C1N(Cc1ccc3c(c1)OCO3)C(=O)[C@H](CC(=O)N1CCC(c3ccccc3)CC1)C2	-29%	?	/
COc1ccc2ccccc2c1/C=N/NC(=O)c1ccccc1F	-10%	-19%	?
CCOC(=O)C1OC1C(=O)NC(CC(C)C)C(=O)NCCC(C)C (stereo not drawn)	-4%[60.7 µM]	-17%[60.7 µM]	/
Cc1csc(Sc2ccc(S(=O)(=O)N3CCCC3)cn2)n1	?	8.9µM*	-10%
CC(NC(=O)c1ccc([N+](=O)[O-])o1)C1CC2CCC1C2 (stereo not drawn)	-22%	?	11µM*
